For assay [1], the target named is Mitogen-activated protein kinase 11 (Homo sapiens) (UniProt Q15759). The conditions noted are these: at 1 µM.
Assay [2] has the same target. The conditions noted are these: at 10 µM.
The target in assay [3] is T1, Mitogen-activated protein kinase 13 (Homo sapiens) (UniProt O15264).
T1 sequence (whole entry): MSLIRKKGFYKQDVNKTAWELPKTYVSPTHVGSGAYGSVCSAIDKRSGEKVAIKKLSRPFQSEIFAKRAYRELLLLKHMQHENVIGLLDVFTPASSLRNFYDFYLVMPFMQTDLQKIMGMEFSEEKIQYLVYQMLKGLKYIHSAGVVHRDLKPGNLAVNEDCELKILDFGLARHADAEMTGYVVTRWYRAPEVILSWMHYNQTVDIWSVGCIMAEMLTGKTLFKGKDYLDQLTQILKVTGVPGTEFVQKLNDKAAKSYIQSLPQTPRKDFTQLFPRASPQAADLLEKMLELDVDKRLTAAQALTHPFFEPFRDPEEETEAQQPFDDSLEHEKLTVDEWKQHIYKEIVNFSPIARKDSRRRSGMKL
The following applies: at 1 µM.

In assay [4] the target is T1, Mitogen-activated protein kinase 13 (Homo sapiens). The conditions noted are these: at 10 µM.
In assay [5] the target is T2, Serine/threonine-protein kinase Sgk1 (Homo sapiens) (UniProt O00141).
T2 sequence (whole entry): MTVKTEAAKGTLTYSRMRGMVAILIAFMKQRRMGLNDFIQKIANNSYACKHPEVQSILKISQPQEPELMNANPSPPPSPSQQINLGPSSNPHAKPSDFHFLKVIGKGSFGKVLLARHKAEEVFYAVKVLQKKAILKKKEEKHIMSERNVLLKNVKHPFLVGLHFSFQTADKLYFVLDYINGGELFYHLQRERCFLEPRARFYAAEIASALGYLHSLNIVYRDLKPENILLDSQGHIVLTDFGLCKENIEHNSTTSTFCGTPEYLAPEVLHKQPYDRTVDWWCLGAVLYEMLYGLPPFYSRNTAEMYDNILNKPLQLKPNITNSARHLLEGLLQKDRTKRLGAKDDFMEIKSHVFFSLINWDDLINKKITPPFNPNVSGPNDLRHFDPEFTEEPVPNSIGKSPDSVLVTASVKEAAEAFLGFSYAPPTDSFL
The following applies: at 1 µM.

Assay [6] deals with T2, Serine/threonine-protein kinase Sgk1 (Homo sapiens). The following applies: at 10 µM.
For assay [7], the target named is T3, Serine/threonine-protein kinase Sgk2 (Homo sapiens) (UniProt Q9HBY8).
T3 sequence (whole entry): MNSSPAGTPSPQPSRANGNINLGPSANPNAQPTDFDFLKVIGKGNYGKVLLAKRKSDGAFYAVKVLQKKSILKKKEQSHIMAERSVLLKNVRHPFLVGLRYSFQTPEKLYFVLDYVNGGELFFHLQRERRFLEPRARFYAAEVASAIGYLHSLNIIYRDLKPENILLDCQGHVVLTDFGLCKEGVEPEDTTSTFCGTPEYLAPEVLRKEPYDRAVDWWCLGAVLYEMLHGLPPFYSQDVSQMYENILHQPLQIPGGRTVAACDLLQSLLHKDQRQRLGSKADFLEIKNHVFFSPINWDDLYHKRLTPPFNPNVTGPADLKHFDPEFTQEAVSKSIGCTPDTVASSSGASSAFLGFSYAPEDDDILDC
The conditions noted are these: at 1 µM.

The target of assay [8] is T3, Serine/threonine-protein kinase Sgk2 (Homo sapiens). The conditions noted are these: at 10 µM.
Assay [9] concerns the target T4, Serine/threonine-protein kinase Sgk3 (Homo sapiens) (UniProt Q96BR1).
T4 sequence (whole entry): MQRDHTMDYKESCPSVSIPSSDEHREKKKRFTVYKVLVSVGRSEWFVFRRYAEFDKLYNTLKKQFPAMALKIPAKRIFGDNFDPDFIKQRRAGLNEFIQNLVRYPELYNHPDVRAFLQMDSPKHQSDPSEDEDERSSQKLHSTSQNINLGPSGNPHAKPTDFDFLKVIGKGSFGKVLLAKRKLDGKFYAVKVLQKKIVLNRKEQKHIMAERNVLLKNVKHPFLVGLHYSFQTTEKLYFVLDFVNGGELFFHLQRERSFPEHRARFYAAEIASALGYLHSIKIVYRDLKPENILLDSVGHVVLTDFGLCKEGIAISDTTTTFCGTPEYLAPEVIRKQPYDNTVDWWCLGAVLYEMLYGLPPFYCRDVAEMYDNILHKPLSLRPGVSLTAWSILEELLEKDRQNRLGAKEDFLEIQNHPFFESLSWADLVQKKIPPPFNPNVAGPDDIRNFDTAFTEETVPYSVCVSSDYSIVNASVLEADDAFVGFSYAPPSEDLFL
The following applies: at 10 µM.

Assay [10] addresses Serine/threonine-protein kinase SIK1 (Homo sapiens) (UniProt P57059). The following applies: at 1 µM.
Assay [11] has the same target. The following applies: at 10 µM.
Assay [12] has as its target SRSF protein kinase 1 (Homo sapiens) (UniProt Q96SB4). The following applies: at 1 µM.
For assay [13] the target is unchanged. The following applies: at 10 µM.
Assay [14] concerns the target SRSF protein kinase 2 (Homo sapiens) (UniProt P78362). The following applies: at 1 µM.
The target is the same in assay [15]. The following applies: at 10 µM.
Assay [16] has as its target Serine/threonine-protein kinase 33 (Homo sapiens) (UniProt Q9BYT3). The following applies: at 1 µM.
The target is the same in assay [17]. The conditions noted are these: at 10 µM.
In assay [18] the target is Serine/threonine-protein kinase PLK2 (Homo sapiens) (UniProt Q9NYY3). The following applies: at 1 µM.
Chain of Serine/threonine-protein kinase PLK2 (Homo sapiens) (Q9NYY3 whole entry, looked up): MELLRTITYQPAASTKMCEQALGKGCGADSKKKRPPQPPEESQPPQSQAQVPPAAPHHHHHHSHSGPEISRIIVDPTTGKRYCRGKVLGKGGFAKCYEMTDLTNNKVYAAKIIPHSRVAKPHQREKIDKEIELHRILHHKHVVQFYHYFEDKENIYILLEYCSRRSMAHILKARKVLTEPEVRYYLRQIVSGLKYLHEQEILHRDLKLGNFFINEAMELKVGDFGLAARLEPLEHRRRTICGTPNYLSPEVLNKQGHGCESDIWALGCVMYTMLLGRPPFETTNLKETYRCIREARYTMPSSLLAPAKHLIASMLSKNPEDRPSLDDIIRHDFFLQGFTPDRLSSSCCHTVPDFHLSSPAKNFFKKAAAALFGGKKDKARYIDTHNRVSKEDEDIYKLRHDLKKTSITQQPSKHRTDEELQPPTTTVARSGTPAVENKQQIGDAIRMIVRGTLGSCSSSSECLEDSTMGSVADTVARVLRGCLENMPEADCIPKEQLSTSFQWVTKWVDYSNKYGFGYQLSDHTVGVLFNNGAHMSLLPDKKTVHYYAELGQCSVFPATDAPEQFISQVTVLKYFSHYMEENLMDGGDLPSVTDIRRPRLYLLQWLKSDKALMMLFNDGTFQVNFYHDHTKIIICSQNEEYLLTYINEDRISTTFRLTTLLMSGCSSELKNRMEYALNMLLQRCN
Assay [19] has the same target. The conditions noted are these: at 10 µM.
In assay [20] the target is Tyrosine-protein kinase SYK (Homo sapiens) (UniProt P43405). The following applies: at 1 µM.

In ChEMBL document CHEMBL2218924, “A broad activity screen in support of a chemogenomic map for kinase signalling research and drug discovery” (Biochem J, 2013) one finds residual activity data, which are given here for six molecules.

Structures are written as SMILES.

Chain of SRSF protein kinase 1 (Homo sapiens) (Q96SB4 whole entry): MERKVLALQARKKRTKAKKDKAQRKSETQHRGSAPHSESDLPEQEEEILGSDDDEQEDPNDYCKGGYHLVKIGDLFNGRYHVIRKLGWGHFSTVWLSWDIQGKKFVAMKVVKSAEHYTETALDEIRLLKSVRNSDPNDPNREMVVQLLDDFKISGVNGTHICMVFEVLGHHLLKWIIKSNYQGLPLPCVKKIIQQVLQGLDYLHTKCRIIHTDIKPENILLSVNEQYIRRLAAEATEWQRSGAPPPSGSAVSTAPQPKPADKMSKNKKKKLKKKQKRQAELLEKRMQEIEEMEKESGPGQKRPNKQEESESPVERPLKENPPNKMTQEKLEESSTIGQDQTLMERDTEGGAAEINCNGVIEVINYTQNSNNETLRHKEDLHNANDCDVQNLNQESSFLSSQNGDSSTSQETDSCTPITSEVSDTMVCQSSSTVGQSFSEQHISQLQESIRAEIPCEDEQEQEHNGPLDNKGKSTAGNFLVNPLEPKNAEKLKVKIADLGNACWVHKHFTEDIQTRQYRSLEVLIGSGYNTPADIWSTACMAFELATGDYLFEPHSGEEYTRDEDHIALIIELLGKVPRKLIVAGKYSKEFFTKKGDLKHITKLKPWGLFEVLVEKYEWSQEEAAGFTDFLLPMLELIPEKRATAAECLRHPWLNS
Chain of Mitogen-activated protein kinase 11 (Homo sapiens) (Q15759 whole entry): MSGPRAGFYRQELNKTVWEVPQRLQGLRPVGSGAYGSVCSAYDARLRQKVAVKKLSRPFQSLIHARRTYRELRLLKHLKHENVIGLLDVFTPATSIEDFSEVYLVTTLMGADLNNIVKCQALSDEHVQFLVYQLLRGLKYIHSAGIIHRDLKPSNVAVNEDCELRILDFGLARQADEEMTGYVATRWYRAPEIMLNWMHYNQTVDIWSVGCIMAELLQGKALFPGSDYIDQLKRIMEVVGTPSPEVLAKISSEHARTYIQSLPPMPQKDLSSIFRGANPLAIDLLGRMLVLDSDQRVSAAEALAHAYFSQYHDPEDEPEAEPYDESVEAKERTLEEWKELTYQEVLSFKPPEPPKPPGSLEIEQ
Chain of Serine/threonine-protein kinase 33 (Homo sapiens) (Q9BYT3 whole entry, looked up): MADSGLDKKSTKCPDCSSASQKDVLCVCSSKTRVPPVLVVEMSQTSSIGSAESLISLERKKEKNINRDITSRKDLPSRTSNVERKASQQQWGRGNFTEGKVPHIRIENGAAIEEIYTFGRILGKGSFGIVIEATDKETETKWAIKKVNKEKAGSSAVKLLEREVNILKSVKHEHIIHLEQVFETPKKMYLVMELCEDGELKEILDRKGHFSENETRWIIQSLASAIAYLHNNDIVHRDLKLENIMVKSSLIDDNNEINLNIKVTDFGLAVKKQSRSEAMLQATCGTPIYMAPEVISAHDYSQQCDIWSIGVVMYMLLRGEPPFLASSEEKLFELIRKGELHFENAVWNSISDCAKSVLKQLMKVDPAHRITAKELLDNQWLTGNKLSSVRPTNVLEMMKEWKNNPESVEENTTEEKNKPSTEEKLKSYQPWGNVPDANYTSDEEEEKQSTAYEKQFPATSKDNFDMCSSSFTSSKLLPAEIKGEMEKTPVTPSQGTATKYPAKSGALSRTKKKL
Chain of SRSF protein kinase 2 (Homo sapiens) (P78362 whole entry, looked up): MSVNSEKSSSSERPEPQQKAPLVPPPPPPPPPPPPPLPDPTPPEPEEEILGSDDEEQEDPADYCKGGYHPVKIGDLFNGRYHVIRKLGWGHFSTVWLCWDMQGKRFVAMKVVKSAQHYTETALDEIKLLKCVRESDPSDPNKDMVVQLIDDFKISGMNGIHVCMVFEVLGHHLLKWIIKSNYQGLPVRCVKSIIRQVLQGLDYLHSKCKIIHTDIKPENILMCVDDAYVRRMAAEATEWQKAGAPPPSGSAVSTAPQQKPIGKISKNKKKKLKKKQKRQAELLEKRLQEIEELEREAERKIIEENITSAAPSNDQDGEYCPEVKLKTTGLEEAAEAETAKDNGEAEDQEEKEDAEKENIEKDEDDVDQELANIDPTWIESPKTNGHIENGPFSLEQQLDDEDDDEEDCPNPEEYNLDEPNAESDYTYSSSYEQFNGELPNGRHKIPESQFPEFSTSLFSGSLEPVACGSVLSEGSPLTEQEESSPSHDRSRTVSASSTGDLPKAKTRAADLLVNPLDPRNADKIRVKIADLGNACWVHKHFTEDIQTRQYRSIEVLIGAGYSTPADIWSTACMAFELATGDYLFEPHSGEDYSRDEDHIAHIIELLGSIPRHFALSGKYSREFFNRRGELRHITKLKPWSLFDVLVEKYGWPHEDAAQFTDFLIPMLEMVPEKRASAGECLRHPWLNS
Chain of Serine/threonine-protein kinase SIK1 (Homo sapiens) (P57059 whole entry): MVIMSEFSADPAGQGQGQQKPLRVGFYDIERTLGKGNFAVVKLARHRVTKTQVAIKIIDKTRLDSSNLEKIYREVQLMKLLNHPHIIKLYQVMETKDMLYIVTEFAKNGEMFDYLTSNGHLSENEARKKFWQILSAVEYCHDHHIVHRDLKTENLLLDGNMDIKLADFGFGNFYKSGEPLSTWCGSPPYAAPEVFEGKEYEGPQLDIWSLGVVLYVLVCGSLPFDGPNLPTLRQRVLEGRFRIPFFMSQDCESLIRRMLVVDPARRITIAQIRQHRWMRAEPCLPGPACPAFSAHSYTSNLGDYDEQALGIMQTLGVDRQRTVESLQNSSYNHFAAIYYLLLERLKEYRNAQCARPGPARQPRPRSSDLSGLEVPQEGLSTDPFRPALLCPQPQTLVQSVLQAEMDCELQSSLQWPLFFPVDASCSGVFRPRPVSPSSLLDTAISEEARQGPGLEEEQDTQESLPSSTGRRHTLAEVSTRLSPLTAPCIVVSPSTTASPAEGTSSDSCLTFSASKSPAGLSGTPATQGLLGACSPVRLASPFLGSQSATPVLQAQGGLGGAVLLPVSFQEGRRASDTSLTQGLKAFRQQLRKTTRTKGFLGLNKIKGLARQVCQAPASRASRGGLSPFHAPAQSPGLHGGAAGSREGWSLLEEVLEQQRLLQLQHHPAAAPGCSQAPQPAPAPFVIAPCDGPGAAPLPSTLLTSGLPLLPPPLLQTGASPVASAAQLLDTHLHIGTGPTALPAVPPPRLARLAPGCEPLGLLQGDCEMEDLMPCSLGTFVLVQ

For the molecule `CC(C)n1cnc2/c(=N/c3cccc(Cl)c3)nc(NCCO)[nH]c21`, the residual activity in assay [1] was 101%; in [2], 94%; in assay [3], 103%; in [4], 99%; in [5], 89%; in assay [6] it was 110%. Besides, the residual activity in assay [7] is 105%; in assay [8], 83%; in [9], 82%; in assay [10] it was 90%; in assay [11] it was 28%; in [12], 41%. The residual activity is -2% in assay [13]; 27% in [14]; 2% in assay [15]; 78% in [16]; 28% in assay [17]; 61% in assay [18]. Besides, the residual activity was 22% in [19] and 79% in assay [20].
Regarding `O=C1c2ccccc2-[n+]2ccc3c([nH]c4ccccc43)c21`, the residual activity in [1] came to 94%; in assay [2], 89%; in [3], 103%; in assay [4], 96%; in [5], 88%; in [6] it was 95%. For the same molecule, the residual activity in [7] was 73%; in assay [8] it was 76%; in assay [9], 80%; in [10], 116%; in assay [11] it was 104%; in assay [12] it was 90%. Moreover, the residual activity in [13] was 93%; in assay [14] it was 101%; in [15] it was 87%; in assay [16], 86%; in [17], 86%; in assay [18], 95%. Besides, the residual activity in assay [19] is 101%; in assay [20], 93%.
Turning to `Cc1ccc(NC2=CC(=O)c3sc(C)nc3C2=O)cc1`, the residual activity in [1] was found to be 102%; in assay [2] it was 100%; in assay [3] it was 98%; in assay [4] it was 96%; in assay [5] it was 87%; in assay [6], 92%. The residual activity in [7] amounted to 103%; in assay [8] it was 82%; in assay [9], 83%; in assay [10], 109%; in [11], 91%; in [12], 97%. The residual activity in assay [13] came to 96%; in assay [14], 98%; in assay [15], 87%; in assay [16], 88%; in [17], 92%; in assay [18] it was 95%. The results for the residual activity in assay [19] and in assay [20] were 93% and 99%, respectively.
Regarding `Cn1nc2c3c(cccc31)C(=O)c1ccccc1-2`, the residual activity turned out to be 101% in assay [1]; 92% in assay [2]; 94% in assay [3]; 88% in [4]; 77% in assay [5]; 72% in assay [6]. The residual activity in assay [7] came to 100%; in [8] it was 69%; in assay [9] it was 74%; in [10], 132%; in assay [11], 64%; in assay [12], 101%. Moreover, the residual activity is 89% in assay [13]; 100% in [14]; 71% in assay [15]; 87% in assay [16]; 74% in assay [17]; 100% in assay [18]. Moreover, the residual activity was 89% in [19] and 96% in [20].
As to `N#C/C(=C(\N)Sc1ccc(N)cc1)c1ccccc1C(F)(F)F`, the residual activity in assay [1] was 104%; in assay [2], 101%; in assay [3], 95%; in assay [4], 90%; in [5], 81%; in assay [6], 98%. Moreover, the residual activity in assay [7] stood at 100%; in assay [8] it was 117%; in [9] it was 93%; in assay [10], 104%; in assay [11], 85%; in [12], 99%. The residual activity came to 99% in assay [13]; 108% in assay [14]; 82% in [15]; 92% in assay [16]; 93% in assay [17]; 100% in [18]. Further, the residual activity is 98% in assay [19] and 73% in assay [20].
With `CO[C@H]1C[C@@H]2CC[C@@H](C)[C@@](O)(O2)C(=O)C(=O)N2CCCC[C@H]2C(=O)O[C@H]([C@H](C)C[C@@H]2CC[C@@H](O)[C@H](OC)C2)CC(=O)[C@H](C)/C=C(\C)[C@@H](O)[C@@H](OC)C(=O)[C@H](C)C[C@H](C)/C=C/C=C/C=C/1C`, the residual activity came to 97% in assay [1]; 103% in assay [2]; 110% in [3]; 95% in assay [4]; 93% in [5]; 213% in assay [6]. The residual activity in [7] came out at 124%; in assay [8], 149%; in assay [9] it was 148%; in [10], 101%; in assay [11] it was 81%; in assay [12] it was 103%. Moreover, the residual activity in assay [13] stood at 108%; in assay [14], 99%; in assay [15] it was 92%; in assay [16], 92%; in assay [17] it was 107%; in [18], 104%. The residual activity in assay [19] is 103%; in [20], 106%.
